{"source": "PubChem BioAssay AID651582", "about": "(Sanford-Burnham Center for Chemical Genomics, 2012)", "note": "The whole screen tested about 230,000 compounds, of which about 1,500 (0.65%) were called active. The sample holds actives, similar compounds and a random draw of the others, so the mix is not that of the screen.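 The calls were made as follows: active = pattern-corrected inhibition of lipid staining of at least 50% with the nuclear-stain viability signal not falling by more than 50%; inactive = the rest, inconclusive results apart.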"}
{"assay": "inhibitors of triacylglycerol accumulation, primary screen, cell-based, uHTS, fluorescence, H9c2 (AID 651582);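 as to inhibition: 0% = DMSO wells and 100% = triacsin C control wells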", "settings": "H9c2 cells, Nile Red lipid (TAG) fluorescence, at 12.5 µM, cells loaded with 200 µM oleic acid; DAPI nuclei signal change (viability), lower = more cytotoxic: measured here: DAPI nuclei count viability; inhibition: stronger effect = higher value", "units": {"DAPI nuclei signal change (viability), lower = more cytotoxic": "%"}}
{"smiles": "O=C(CSc1nc2ccc(Nc3nc(N4CCOCC4)nc(N4CCOCC4)n3)cc2s1)NCc1ccco1", "DAPI nuclei signal change (viability), lower = more cytotoxic": -0.911, "inhibition": "54.6% (active)"}
{"smiles": "CS(=O)(=O)c1ccc(C(=O)NNC(=O)c2cccs2)cc1", "DAPI nuclei signal change (viability), lower = more cytotoxic": -4.79, "inhibition": "-4.25% (inactive)"}
{"smiles": "O=C(COC(=O)/C=C/c1ccc(Cl)cc1)NC1CCS(=O)(=O)C1", "note": "(centres undefined)", "DAPI nuclei signal change (viability), lower = more cytotoxic": -1.68, "inhibition": "1.31% (inactive)"}
{"smiles": "CC1=C(C(=O)N(C)C)CC(CC(=O)NCCc2ccccn2)C(=O)N1CCC1=CCCCC1", "note": "(centres undefined)", "DAPI nuclei signal change (viability), lower = more cytotoxic": -8.79, "inhibition": "-1.46% (inactive)"}
{"smiles": "O=c1cc(N2CCN(Cc3ccccc3)CC2)c(-c2ccccc2)n[nH]1", "DAPI nuclei signal change (viability), lower = more cytotoxic": -7.21, "inhibition": "20.7% (inactive)"}
{"smiles": "CC1CCC2(CC1)NC(=O)N(CC(=O)c1ccc3c(c1)OCO3)C2=O", "note": "(centres undefined)", "DAPI nuclei signal change (viability), lower = more cytotoxic": 5.46, "inhibition": "-2.45% (inactive)"}
{"smiles": "COc1cc(/C=C2\\Oc3ccc(C#Cc4ccc(O)cc4)cc3C2=O)cc(OC)c1", "DAPI nuclei signal change (viability), lower = more cytotoxic": -0.886, "inhibition": "120% (active)"}
{"smiles": "COc1cc(C#Cc2ccc3cc(CCCO)oc(=O)c3c2)cc(OC)c1", "DAPI nuclei signal change (viability), lower = more cytotoxic": -19.9, "inhibition": "46.6% (inactive)"}
{"smiles": "COc1ccc(-c2cc(NC=O)c3ncc(-c4cccc(C(=O)N(C)C)c4)n3c2)c(OC)c1", "DAPI nuclei signal change (viability), lower = more cytotoxic": -42.3, "inhibition": "46% (inactive)"}
{"smiles": "O=C(COc1ccc(Br)cc1)OCC(=O)c1ccc[nH]1", "DAPI nuclei signal change (viability), lower = more cytotoxic": 0.498, "inhibition": "-0.551% (inactive)"}
{"smiles": "Cc1cccc(NC(=O)c2cccc(C(F)(F)F)c2)c1", "DAPI nuclei signal change (viability), lower = more cytotoxic": -13.3, "inhibition": "-0.148% (inactive)"}
{"smiles": "COc1ccc(Cc2nnc(N/N=C/c3ccccc3O)[nH]c2=O)cc1OC", "DAPI nuclei signal change (viability), lower = more cytotoxic": -27, "inhibition": "50.4% (active)"}
{"smiles": "COc1ccc(Oc2c(Cl)cnn(-c3ccccc3)c2=O)cc1", "DAPI nuclei signal change (viability), lower = more cytotoxic": 2.85, "inhibition": "-4.37% (inactive)"}
{"smiles": "COc1ccc(OC)c2sc(NC(=O)C3COc4ccccc4O3)nc12", "note": "(centres undefined)", "DAPI nuclei signal change (viability), lower = more cytotoxic": -0.689, "inhibition": "-1.03% (inactive)"}
{"smiles": "C=CCNC(=S)N/N=C/c1ccc(C)s1", "DAPI nuclei signal change (viability), lower = more cytotoxic": -18.5, "inhibition": "56% (active)"}
{"smiles": "C/C(=N\\Nc1ccc(Cl)nn1)c1ccccc1O", "DAPI nuclei signal change (viability), lower = more cytotoxic": -30.3, "inhibition": "59.1% (active)"}
{"smiles": "C(=N/Nc1cc(N2CCOCC2)nc(N2CCOCC2)n1)/c1ccccc1", "DAPI nuclei signal change (viability), lower = more cytotoxic": -80.2, "inhibition": "126% (inactive)"}
{"smiles": "COc1ccc(C(O)c2nc(-c3ccc(OC)nc3)cs2)cc1", "note": "(centres undefined)", "DAPI nuclei signal change (viability), lower = more cytotoxic": 4.55, "inhibition": "-44.6% (inactive)"}
{"smiles": "CC(=O)c1sc(NC(=O)c2ccc(C)cc2)nc1C", "DAPI nuclei signal change (viability), lower = more cytotoxic": -3.26, "inhibition": "-5.37% (inactive)"}
{"smiles": "COC(=O)C1C(=O)c2c([nH]c(C(=O)OCCSC)c2C)CC1C", "note": "(centres undefined)", "DAPI nuclei signal change (viability), lower = more cytotoxic": -3.66, "inhibition": "1.54% (inactive)"}
{"smiles": "CC(=O)Nc1cccc(-c2ccnc3c2CC(C)(C(=O)NCc2ccco2)O3)c1", "note": "(centres undefined)", "DAPI nuclei signal change (viability), lower = more cytotoxic": -40.5, "inhibition": "43.4% (inactive)"}
{"smiles": "CC(=O)c1ccc(Oc2cc(C)nc(-n3nc(C)cc3C)n2)cc1", "DAPI nuclei signal change (viability), lower = more cytotoxic": -32.4, "inhibition": "61.3% (active)"}
{"smiles": "CN(/N=C/c1ccccc1)C(=S)c1ccccc1", "DAPI nuclei signal change (viability), lower = more cytotoxic": -19.1, "inhibition": "63.6% (active)"}
{"smiles": "O=C(CCl)NNc1nc(-c2ccccc2)c2cc(Cl)ccc2n1", "DAPI nuclei signal change (viability), lower = more cytotoxic": -5.54, "inhibition": "4.04% (inactive)"}
{"smiles": "COc1ccccc1Nc1nc(N)nc(CN(C)C2CCCCC2)n1", "DAPI nuclei signal change (viability), lower = more cytotoxic": -2.24, "inhibition": "-18.7% (inactive)"}
{"smiles": "COc1ccc(CN2CCN(C(=O)c3cc(C4CC4)nn3-c3ccccc3)CC2)cc1F", "DAPI nuclei signal change (viability), lower = more cytotoxic": -2, "inhibition": "7.6% (inactive)"}
{"smiles": "CCCOC(=O)c1[nH]c2c(c1C)C(=O)CC(c1cc(OC)c(OC)c(OC)c1)C2", "note": "(centres undefined)", "DAPI nuclei signal change (viability), lower = more cytotoxic": -10.1, "inhibition": "-26.3% (inactive)"}
{"smiles": "O=C(CCl)N(Cc1cccc([N+](=O)[O-])c1)c1cccc(Cl)c1", "DAPI nuclei signal change (viability), lower = more cytotoxic": 0.0094, "inhibition": "53.5% (active)"}
{"smiles": "Cc1ccccc1NC(=O)CSc1nc2ccc(Nc3nc(N4CCOCC4)nc(N4CCOCC4)n3)cc2s1", "DAPI nuclei signal change (viability), lower = more cytotoxic": -7.17, "inhibition": "62.6% (active)"}
{"smiles": "CCOC(=O)c1cc(-c2sc(NC(=O)c3ccccc3)nc2C)n(Cc2ccccc2)n1", "DAPI nuclei signal change (viability), lower = more cytotoxic": -2.4, "inhibition": "44.7% (inactive)"}
{"smiles": "Cc1[nH]c2ccccc2c1C(=O)C(=O)NCc1nnnn1-c1cccc(F)c1", "DAPI nuclei signal change (viability), lower = more cytotoxic": 9.45, "inhibition": "-12.5% (inactive)"}
{"smiles": "NC(=O)c1ncn([C@@H]2O[C@H](CN=C3NS(=O)(=O)c4ccccc43)[C@@H](O)[C@H]2O)n1", "DAPI nuclei signal change (viability), lower = more cytotoxic": -1.84, "inhibition": "13.5% (inactive)"}
{"smiles": "COc1ccc2nc(SCC(=O)Nc3c(C)cc(C)cc3C)[nH]c2c1", "DAPI nuclei signal change (viability), lower = more cytotoxic": -8.51, "inhibition": "24.4% (inactive)"}
{"smiles": "Cc1ccccc1Cn1c(C)c(C(=O)NCc2cccc(C(F)(F)F)c2)sc1=O", "DAPI nuclei signal change (viability), lower = more cytotoxic": 2.91, "inhibition": "13.2% (inactive)"}
{"smiles": "Cc1ccc(S(=O)(=O)N(Cc2cccc([N+](=O)[O-])c2)C(=O)N2CCN(C)CC2)cc1", "DAPI nuclei signal change (viability), lower = more cytotoxic": -12.6, "inhibition": "6.71% (inactive)"}
{"smiles": "CN1CCn2cnc(C(=O)NCC(=O)OC(C)(C)C)c2C1=O", "DAPI nuclei signal change (viability), lower = more cytotoxic": -1.68, "inhibition": "-2.56% (inactive)"}
{"smiles": "O=C(NN=Cc1ccccc1)c1ccccc1", "DAPI nuclei signal change (viability), lower = more cytotoxic": 1.87, "inhibition": "-3.23% (inactive)"}
